Screening data: PubChem BioAssay, several laboratories
CYP2C19 act = increases human CYP2C19 enzyme activity; activation factor at 5 µM; AID 1025; 96,000 tested, under 10 active; recombinant CYP2C19, luciferin-H EGE luminescence; stronger effect = higher value; 0 = fully inhibited enzyme, 1 = untreated enzyme;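 active = activation factor of at least 2 at 5 µM in the primary screen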
CYP2C9 activ = CYP2C9 (human) activation; P11712; recombinant CYP2C9, luciferin-H conversion, luminescence; stronger effect = higher value; factor 1 = untreated enzyme, 0 = blocked; activation factor at 5 µM; 1.4% of 96,000 active; AID 1024;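 active = activation factor of 2 or more for CYP2C9 at a 5 µM dose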
Target sequence (P11712 whole entry, looked up): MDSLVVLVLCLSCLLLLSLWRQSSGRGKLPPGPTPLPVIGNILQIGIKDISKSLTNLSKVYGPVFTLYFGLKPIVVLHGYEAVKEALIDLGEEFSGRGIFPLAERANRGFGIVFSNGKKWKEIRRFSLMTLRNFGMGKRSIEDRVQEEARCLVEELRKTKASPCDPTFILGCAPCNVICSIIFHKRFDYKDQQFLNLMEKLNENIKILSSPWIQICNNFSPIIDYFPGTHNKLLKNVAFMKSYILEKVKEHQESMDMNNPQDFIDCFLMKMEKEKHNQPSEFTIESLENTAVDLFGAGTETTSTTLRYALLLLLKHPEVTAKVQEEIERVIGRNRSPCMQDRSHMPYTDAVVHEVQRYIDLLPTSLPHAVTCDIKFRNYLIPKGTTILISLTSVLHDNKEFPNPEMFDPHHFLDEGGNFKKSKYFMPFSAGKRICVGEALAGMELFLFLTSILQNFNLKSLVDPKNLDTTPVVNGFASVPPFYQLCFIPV
DAT uptake mod = changed human dopamine transporter uptake under cocaine IC80; Q01959; B-score at 10 µM; 1.3% of 110,000 active; LLC-PK1 hDAT cells, [14C]-dopamine uptake with cocaine IC80; actives deviate in either direction;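 active = Z score or B-score, a plate-position-corrected score, falls beyond the plate's 99.7% confidence bounds, in either direction; inactive = both scores lie inside the 99.7% bounds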
CYP2C9 inh = human CYP2C9 inhibition; AID 777; inhibition, % at 5 µM; CYP2C9 Supersomes, luciferin-H conversion, luminescence; P11712; 20% of 96,000 active;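 active = blocking of liver enzyme CYP2C9 beyond about 50% at 5 µM, limit read from the data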
D1 mod = allosterically modulates the human D1 dopamine receptor; 5.9% of 58,000 active; AID 641; B-score at 10 µM; P21728; HEK293 D1, CRE-luciferase, dopamine EC30 potentiation; actives deviate in either direction;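 active = luminescence count or its row- and column-corrected plate score outside the 99.7% band of the plate's sample wells, on either side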
CYP2C19 inhib = inhibitors of human CYP2C19. CYP2C19 Supersomes, luciferin-H EGE luminescence, 30 min. inhibition, % at 5 µM. 21% of 96,000 active;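 active = CYP2C19 inhibition above a set limit at 5 µM in the primary screen, cut at about 50% in these data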
A number is an active result; – = inactive; · = no result shown. A selection: hits, their analogues and other compounds. The true share with any hit is near 28%.

SMILES	CYP2C19 act	CYP2C9 activ	DAT uptake mod	CYP2C9 inh	D1 mod	CYP2C19 inhib
CCC(=O)OC1CC(C)N(C(=O)c2ccccc2)c2ccc(C)cc21 (configuration not stated)	–	–	–	–	·	–
CC(=O)CC(c1ccc([N+](=O)[O-])cc1)c1c(O)c2ccccc2oc1=O (configuration not stated)	–	–	–	76	·	–
N#Cc1ccc(C23CC4(C2)[C@H](CN(Cc2cccnc2)[C@@H]4c2ccccc2)C3c2ccccc2)cc1 (some centres not stated)	·	·	–	·	·	·
COC(=O)C1=C(C)N(C)C(C)=C(C(=O)OC)C1c1ccsc1	–	–	–	91.1	–	68.5
Cc1noc(C)c1S(=O)(=O)NCc1ccc2c(c1)OCO2	–	–	–	98	–	93
O=C(Nc1ncccc1Cl)C(Sc1ccccc1)c1ccccc1 (configuration not stated)	–	–	–	54.8	·	58.0
CCOc1ccc(Cc2nc(N)nc(N)n2)cc1	·	·	–	·	·	·
O=C(c1ccccc1)c1ccc(OCC(O)CN2CCCCC2)cc1 (configuration not stated)	–	–	–	–	–	–
O=C(C1CCCN(Cc2ccccc2)C1)N1CCCCC1 (configuration not stated)	–	–	–	–	·	–
CCOc1ccc(-c2cc(CCCC(=O)NCCc3ccc(OC)c(OC)c3OC)no2)cc1	–	–	–	66	–	–
CCCCNC(=O)CN1C(=O)NC2(CCCc3ccccc32)C1=O (configuration not stated)	–	–	–	68	·	–
CS(=O)(=O)N(CC(=O)NCc1ccc2c(c1)OCO2)Cc1ccc(Cl)cc1	–	–	–	81	–	79
Cc1cc(NC(=O)CC23CC4CC(C2)CC(CC(=O)Nc2cc(C)on2)(C4)C3)no1	–	–	–	–	–	–
O=Cc1cccc(OC(=O)c2ccc(Cl)cc2Cl)c1	–	–	–	–	·	–
Cc1cccc2c1N(CCCOc1ccccc1)C(=O)C2=O	–	–	–	–	·	62
CC(=O)N1CN(Cc2ccccn2)Cc2c1sc1c2CCCC1	–	–	–	–	–	–
CCc1nn(-c2ccccc2)c2c1-c1cc(OC)c(OC)cc1C1(N2)C(=O)Nc2ccccc21 (configuration not stated)	–	–	·	82.1	·	–
Cc1ccc(C)c(SCc2noc(C(=O)NCC3CCCO3)c2C(=O)O)c1 (configuration not stated)	–	–	–	–	·	–
CC(C)OC(=O)CN1CCN(S(=O)(=O)c2cc(Cl)ccc2Cl)CC1	–	2.1	–	–	–	82.6
O=C(Nc1nnc(C2CC2)o1)c1ccc(S(=O)(=O)N2CCCc3ccccc32)cc1	–	–	·	95	·	–
Cc1n[nH]c(C)c1S(=O)(=O)N(CC(=O)NC1CCCC1)c1ccc(C(C)C)cc1	–	–	–	75	–	61
CCOC(=O)C1CCN(C(=O)Cn2cc3c(n2)CCC(C)C3)CC1 (configuration not stated)	–	–	–	–	·	–
COc1ccc2c(c1)N(C)C(=O)CC(c1ccccc1)=N2	–	–	–	97.9	–	94.3
CCCOc1ccccc1C(=O)NC(CO)C(=O)O (configuration not stated)	–	–	–	–	·	–
CN(C)/N=C/C=C1\CC/C(=C\c2ccc(Br)cc2)C1=O	–	–	·	–	·	54
SMILES	CYP2C19 act	CYP2C9 activ	DAT uptake mod	CYP2C9 inh	D1 mod	CYP2C19 inhib
COc1ccc(NC(=O)NC(C(F)(F)F)C(F)(F)F)cc1	–	–	–	–	–	–
CN(C(=O)CSc1nnc(Cc2cccc3ccccc23)n1N)C1CCS(=O)(=O)C1 (configuration not stated)	–	2	–	–	·	–
CCOC(=O)c1nc2cc3n(c(CC(C)C)c-2c1C)CC(C)=C3C	·	·	–	·	·	·
CC(=O)OC1COC(n2ccc3ccccc32)C(OC(C)=O)C1OC(C)=O (configuration not stated)	–	–	–	–	–	67
COc1cccc(CNC(=O)C2CCN(c3cnccn3)CC2)c1	·	·	–	·	–	·
COc1ccc(-c2cc(C(=O)O)[nH]n2)cc1OC	–	–	–	–	–	–
CCOCCc1nnc(NC(=O)c2ccc(OC)c(OC)c2)s1	–	–	–	–	–	–
CCOC(=O)c1ccccc1NS(=O)(=O)c1ccc(S(=O)(=O)N2CCCC2)cc1	–	–	–	91	–	97
COCCCN=C(c1ccco1)n1c(=S)nc(-c2ccco2)n(CCCOC)c1=S	–	–	–	61	·	–
CCCCCCSC1=C(C#N)C(c2ccccc2)CC(=O)N1 (configuration not stated)	–	–	–	–	·	–
COCCCn1c(N)c(-c2nc3ccccc3n2C)c2nc3ccccc3nc21	–	–	–	66	·	70
NNC(=O)COc1ncn(-c2ccccc2)n1	–	–	–	–	·	–
CCOC(=O)CNC(=O)C(NC(=O)C1CCC(C)CC1)C(C)CC (configuration not stated)	–	–	–	–	·	–
CCN(CC)CCCN(C(=O)c1cccs1)c1nc(-c2ccc(OC)cc2)cs1	–	–	–	–	–	–
Cc1cc(-c2[nH]nc3c2C(c2ccc(Cl)cc2)C(C#N)=C(N)O3)c(C)s1 (configuration not stated)	·	·	–	·	·	·
COc1ccc(-c2oc(NC(=O)CSc3ncn[nH]3)c(C#N)c2-c2ccc(OC)cc2)cc1	–	–	–	70	·	–
CCOc1ccc(NC(=O)CNC(=O)c2ccc(OC)c(OC)c2)cc1	–	–	–	–	–	–
COC(C[C@H]1O[C@H]1[C@H](O)[C@H](C)OCc1ccccc1)OC	·	·	–	·	·	·
COc1cc2c(cc1OC)C(c1ccccc1)N(C(=O)c1ccco1)CC2 (configuration not stated)	–	–	–	82	·	94
C/C(Cn1nc([N+](=O)[O-])cc1C)=N\NC(=O)c1ccc(C(C)(C)C)cc1	–	–	–	–	·	–
NC(=O)CSc1nnc(-c2cccs2)n1-c1ccccc1	–	–	–	–	·	–
O=C1N[C@@H](Cc2cnc[nH]2)C(=O)N2CCC[C@@H]12	·	·	–	·	–	·
Fc1ccccc1C(c1nnnn1Cc1ccc2c(c1)OCO2)N1CCN(Cc2ccco2)CC1 (configuration not stated)	–	–	–	–	–	–
Cn1c(=O)c2nc(NCc3ccccc3)cnc2n(C)c1=O	–	–	·	73	–	74
Cn1c(=O)[nH]c(=O)c2c1nc(SCC(=O)Nc1ccccc1)n2Cc1ccccc1	–	–	–	–	–	–
O=c1c2ccccc2nc(SCc2nnc(-c3ccccc3)o2)n1-c1ccccc1	–	–	–	95	–	–
c1cc2c3c(cccc3c1)NC1(CCCCC1)N2	–	–	–	52	·	72
